BAZ2B block: qHTS Assay for Inhibitors of BAZ2B. Bromodomain adjacent to zinc finger domain protein 2B (Homo sapiens), Q9UIF8. AlphaScreen BAZ2B-H3K14Ac peptide displacement. Potency, µM (highest dose often 114 µM), inactives show at the highest dose activity change, negative = inhibition, usual class: inhibitors. 4.4% of 360,000 active. AID 504333, 2011; note: potency is the fitted concentration of half-maximal effect; % is set by controls: 0 for no effect and ±100 for the full control effect; nearly all actives have a fitted effect of over 60% in size
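Multi-concentration screen (max 110 uM) measuring displacement of acetylated histone H3 peptide from BAZ2B by AlphaScreen, using 50 nM protein, 50 nM peptide and 10 ug/mL streptavidin donor plus Ni-chelate acceptor beads.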
PI5P4Ka inh: qHTS for Inhibitors of phosphatidylinositol 5-phosphate 4-kinase (PI5P4K) | Phosphatidylinositol 5-phosphate 4-kinase type-2 alpha (Homo sapiens), P48426 | PI5P4Kalpha enzyme, ADP-Glo luminescence, 60 min; hits give low values | max response, % | 1.2% of 330,000 active | AID 652105, 2013; active = max response of -50% or lower; inconclusive = between -30% and -50%; inactive = -30% or higher; note: value at the top dose of about 77 µM; % is set by controls: 0 for no effect and ±100 for the full control effect
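Luminescence from ADP-Glo served as readout of PI5P4Kalpha activity in a qHTS format. Reaction: enzyme, substrate, compound, ATP at 5 microM final, 60 min at RT.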
G9a inh: qHTS Assay for Inhibitors of Histone Lysine Methyltransferase G9a; Histone-lysine N-methyltransferase EHMT2 (Homo sapiens), Q96KQ7; G9a H3K9 monomethylation, AlphaScreen, 2 h; Potency, µM (series often up to 102 µM), inactives show at the highest dose activity, negative = inhibition, usual class: inhibitors; 8.8% of 350,000 active; AID 504332, 2011; note: potency is the fitted concentration of half-maximal effect; % is set by controls: 0 for no effect and ±100 for the full control effect; nearly all actives have a fitted effect of over 75% in size
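AlphaScreen read-out: biotin-H3K9 peptide (500 nM) methylation by 20 nM enzyme with 20 uM SAM, 2 h at room temperature after 15 min compound preincubation; anti-monomethyl H3K9 antibody plus donor/acceptor beads, 10 min dark.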
JMJD2A Tudor: qHTS Assay for Inhibitors of JMJD2A-Tudor Domain. Lysine-specific demethylase 4A (Homo sapiens), O75164. AlphaScreen JMJD2A-Tudor / H3K4me3 peptide binding. 4.4% of 390,000 active. Potency, µM (doses to about 114 µM), without a hit: at the highest dose activity change, negative = inhibition, hits mostly inhibitors; note: potency is the fitted concentration of half-maximal effect; % is set by controls: 0 for no effect and ±100 for the full control effect; nearly all actives have a fitted effect of over 50% in size
HP1b binding inh: HTS for Inhibitors of HP1-beta Chromodomain Interactions with Methylated Histone Tails; 0.56% of 390,000 active; AlphaScreen HP1-beta / biotin-H3K9me3 peptide binding; Potency, µM (series often up to 114 µM), for the others: at the highest dose activity change, negative = inhibition, most hits filed as inhibitors; Chromobox protein homolog 1 (Homo sapiens), P83916; note: potency is the fitted concentration of half-maximal effect; nearly all actives have a fitted effect of over 70% in size
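AlphaScreen: HP1-beta (50 nM) preformed 30 min with biotin-H3(1-18)K9me3 peptide (50 nM) in PBS pH 7.4, 0.01% Tween-20. Compound added for 30 min at RT, then streptavidin donor/nickel chelate acceptor beads (10 ug/mL) for 30 min.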
L3MBTL1 inh: qHTS Assay for the Inhibitors of L3MBTL1; AID 485360, 2010; 0.66% of 230,000 active; Potency, µM (series often up to 57.1 µM), without a hit: top-dose activity, negative = inhibition, usual class: inhibitors; Lethal(3)malignant brain tumor-like protein 1 (Homo sapiens), Q9Y468; AlphaScreen L3MBTL1–H3K9me1 peptide binding; note: potency is the fitted concentration of half-maximal effect; % is set by controls: 0 for no effect and ±100 for the full control effect; nearly all actives have a fitted effect of over 60% in size
Target sequence (Q9Y468 whole entry, looked up): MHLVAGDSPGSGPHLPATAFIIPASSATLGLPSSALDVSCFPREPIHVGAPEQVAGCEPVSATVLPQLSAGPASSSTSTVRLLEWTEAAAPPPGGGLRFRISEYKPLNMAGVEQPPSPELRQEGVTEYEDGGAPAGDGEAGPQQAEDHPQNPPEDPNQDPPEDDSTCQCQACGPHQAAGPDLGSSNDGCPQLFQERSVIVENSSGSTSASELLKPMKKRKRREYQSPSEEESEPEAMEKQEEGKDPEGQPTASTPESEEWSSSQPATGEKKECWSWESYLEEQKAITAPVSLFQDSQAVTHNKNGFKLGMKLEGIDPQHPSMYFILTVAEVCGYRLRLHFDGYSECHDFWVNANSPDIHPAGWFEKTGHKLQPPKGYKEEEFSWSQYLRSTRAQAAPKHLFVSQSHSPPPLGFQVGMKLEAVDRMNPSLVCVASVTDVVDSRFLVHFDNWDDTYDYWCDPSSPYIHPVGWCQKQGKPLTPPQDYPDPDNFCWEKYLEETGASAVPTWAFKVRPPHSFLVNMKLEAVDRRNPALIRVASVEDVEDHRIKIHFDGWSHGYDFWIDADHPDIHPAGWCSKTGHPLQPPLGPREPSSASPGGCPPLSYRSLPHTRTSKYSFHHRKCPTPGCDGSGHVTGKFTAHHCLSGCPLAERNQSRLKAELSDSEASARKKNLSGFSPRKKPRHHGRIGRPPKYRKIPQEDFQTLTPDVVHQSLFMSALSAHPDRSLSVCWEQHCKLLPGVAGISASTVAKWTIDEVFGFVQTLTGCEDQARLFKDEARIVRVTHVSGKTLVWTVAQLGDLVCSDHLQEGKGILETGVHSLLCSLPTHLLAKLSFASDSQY
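First, the protein-peptide complex forms for 30 min at room temperature (L3MBTL1 50 nM, biotinylated H3K9me1 peptide 75 nM). Next, compounds are pin-transferred and incubated 30 min. Finally, AlphaScreen beads are added and read after 30 min.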
Numbers without * were called inactive; ? = inconclusive; . = no result shown; [ ] = another dose, or the depositor's remark. The list is not random: actives were taken first. Their share in the collection is about 11%. Unless noted, calls come from the whole dose curve; as a rule, active = well fitted inhibition curve with a large enough effect; inconclusive = small, poorly fitted or top-dose-only effect; inactive = no such curve, though single readings can be large or run the other way.

SMILES | BAZ2B block | PI5P4Ka inh | G9a inh | JMJD2A Tudor | HP1b binding inh | L3MBTL1 inh
O=C(Nc1ccc(N2CCC(N3CCCCC3)CC2)c(C(=O)O)c1)c1ccc(Br)cc1 | 79µM* | . | -31%[59 µM] | ? | 14% | .
O=C(NCC1CC1)Nc1ccc(Cl)cc1 | 1% | 6 | 14% | -3% | 26% | .
Cc1ccc(S(=O)(=O)N(C)C)cc1NC(=S)NNC(=O)C(N)=O | -25% | -1 | 45µM* | -24%[11.4 µM] | 37% | 3%
COc1ccc(-n2nc3c(c2NC(=O)C(=O)N2CCN(C)CC2)CSC3)cc1 | 3% | . | 5%[59 µM] | 1% | 43% | .
CCOC(=O)CC(NC(=O)c1cc2cc(Cl)ccc2oc1=O)c1ccc(C)cc1 (configuration not stated) | -12% | . | -7%[59 µM] | -6% | 19% | .
O=C(NCc1cccc(CNC(=O)c2ccco2)c1)c1ccco1 | 0% | . | -17%[59 µM] | -11% | 23% | 3%
COC(=O)n1c(=S)oc2cc(Cl)ccc21 | -4% | . | 2.5µM* | . | . | 0%
Cc1ccc(-n2nnnc2-c2cnoc2-c2cccc(F)c2)cc1 | 28% | -24 | -1%[59 µM] | 16µM* | 22% | 14%
CC(C)n1c(SCC(=O)Nc2ccc(N3CCOCC3)cc2)nnc1-c1ccco1 | -16% | 3 | -39% | 32µM* | 31% | .
O=C(O)C(CCCCN1C(=O)c2ccccc2C1=O)N1C(=O)c2ccccc2C1=O (configuration not stated) | 89µM* | 3 | ? | -8% | 46% | 6%
Cc1ccc(OCCN2CCCC2)cc1 | -39% | 5 | 22µM* | 18µM* | ? | .
CCOc1cc2c3c(c1)C(C)CC(C)(C)N3C(=O)C2=O (configuration not stated) | -10% | . | -48%[59 µM] | -30% | ? | -2%
CCOC(=O)c1ccccc1NC(=O)CSc1ccc(-c2ccccn2)nn1 | 2.8µM* | 3 | . | 16µM* | 55% | .
Cc1ccc(-n2nc(C)c3c(C)cc(=O)n(CC(=O)NCc4ccc(OC(C)C)cc4)c32)cc1 | -20% | . | 22%[59 µM] | -14% | -9% | .
COc1cc(C2Oc3nc(SC)nnc3-c3ccccc3N2C(C)=O)cc(Cl)c1OC (configuration not stated) | -19% | . | -6%[59 µM] | -28% | 7% | .
Cc1ccc(OCC(=O)NNC(=O)CSC(=S)N2CCCC2)cc1 | -4% | -9 | 45µM* | -16% | 30% | -8%
Cc1ccc(COc2ccc(CNCCCN3CCCCCC3=O)cc2)cc1 | 35µM* | 3 | 14µM* | 1.3µM* | 32µM* | .
COc1ccc(S(=O)(=O)N2CCCC2C(=O)Nc2nnc(-c3cccnc3)s2)cc1 (configuration not stated) | -8% | . | 3.5µM* | -26% | -26% | -8%
N#Cc1ccc2c(c1)C[C@]1(CCCCN3C(=O)c4ccccc4C3=O)Oc3c(c(=O)oc4ccccc34)C2O1 | -9%[22.9 µM] | . | 12%[2.33 µM] | . | . | .
CC(=O)Nc1ccccc1-c1nc2ccccc2n(C(C)C(=O)Nc2ccccc2C(F)(F)F)c1=O (configuration not stated) | -9% | . | ? | -15% | 36% | .
Cc1ccnc(SCC(=O)N2CCc3ccccc32)n1 | -9% | 3 | 18% | -3% | 25% | .
COc1ccc(C(=O)N2CCC3(CC2)CN(c2ncccn2)C3)cc1 | . | . | 4%[12.7 µM] | . | . | .
Cc1cc(C(=O)N/N=C/c2c(CO)cnc(C)c2O)c2ccccc2n1 | 25µM* | -3 | 71% | 50µM* | 38% | .
CCn1c(NN)nc2sc3c(c2c1=O)CCC3 | 3% | -59* | 45µM* | ? | -22% | .
CCOc1ccc(-c2c(C)nn3c(C)c(C(=O)NCc4ccc(Cl)cc4)cnc23)cc1OCC | -15% | . | 9%[59 µM] | -6% | -15% | .
SMILES | BAZ2B block | PI5P4Ka inh | G9a inh | JMJD2A Tudor | HP1b binding inh | L3MBTL1 inh
Cc1cc2c(n1-c1ccc(C(=O)NCc3ccccc3Cl)cc1)CCCC2 | -17% | . | -2%[59 µM] | -17% | 27% | .
CCn1nnc2cc(C(=O)Nc3cc(C)ccc3C)ccc21 | 1% | . | 0%[59 µM] | -13% | 17% | .
N=C(N)SCc1ccc(O)c([N+](=O)[O-])c1 | -22% | -8 | 32µM* | -8%[11.4 µM] | 11% | -2%
CCc1nn2c(=O)cc(-c3ccncc3)nc2s1 | . | . | . | -10% | . | .
CCc1ccc(Nc2nc(N3CCOCC3)nc(N3CCOCC3)n2)cc1 | -23% | 7 | . | ? | 35% | .
COc1ccc([C@]23Cc4cc(C#N)ccc4[C@H](O2)c2c(cc(C)n(Cc4ccccc4)c2=O)O3)cc1 | -1%[22.9 µM] | . | . | . | . | .
c1cc(SSc2ccncc2)ccn1 | ? | -70* | 0.56µM* | 14µM* | ? | .
CN(C)/C=C/C(=O)c1ccc(-c2ccc(Cl)cc2Cl)o1 | ? | -64* | 45µM* | -22%[57.1 µM] | -21% | -16%
COc1ccccc1NC(=O)CCn1cnc2ccccc2c1=O | ? | . | 9%[12.7 µM] | 5µM* | ? | -4%
CC(=O)Nc1cccc(NC(=O)CSc2cn(CC(=O)N(C(C)C)C(C)C)c3ccccc23)c1 | ? | . | ? | -15% | 3% | .
NC(=S)NNC(=O)[C@@H]1CCCC[C@@H]1C(=O)O | -6% | 1 | 45µM* | ? | -21% | 3%
COc1ccc(S(=O)(=O)NCCc2sc(-c3ccccc3)nc2C)cc1F | 0% | . | 10%[59 µM] | -21% | 17%[57 µM] | .
CCN(CC(=O)Nc1ccc(NC(C)=O)cc1)C(=O)/C=C/c1cn(Cc2ccccc2)nc1-c1cccnc1 | 2% | -4 | 14µM* | -17% | 25% | -2%
COc1ccc(NC(=O)N2CCCC3(CCN(C(=O)c4cccc(F)c4)CC3)C2)cc1 | . | . | 0%[12.7 µM] | . | . | .
Nc1nc(Nc2ccccc2F)sc1C(=O)c1ccc(Cl)cc1 | ? | . | ? | ? | -17% | .

High-throughput results (PubChem)
